Source: PubChem BioAssay AID1463 (National Center for Advancing Translational Sciences (NCATS), 2008)
Screen size: about 280,000 compounds; about 2,600 (0.93%) were called active. Not shown: some 8% with an inconclusive outcome. The entries come from a sample that favours actives as a whole. Values without a mark were called inactive. The call rests on the fitted dose curve; in most records, active means well fitted curve in the direction sought with a large enough effect; inconclusive means small, poorly fitted or top-dose-only effect; inactive means flat fitted curve, though single readings scatter.

assay: Counterscreen qHTS for Inhibitors of Tau Fibril Formation, Fluorescence Polarization; settings: tau K18 P301L Alexa594 fluorescence, heparin fibrillization; series mostly up to 57.7 µM; activity change, negative = decrease: at the top concentration; further: nearly all actives have a fitted effect of over 55% in size
How it was run: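 Human tau K18 P301L (15 uM unlabeled, 0.24 uM Alexa 594-labeled) in 100 mM sodium acetate pH 7 with 20 uM heparin, 6 hr at 37 C. ThT 30 uM added, 1 hr ambient; Alexa 594 FP and total fluorescence read at 555/632 nm.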
On the % scale 0 is the no-effect control and ±100 the full control effect; potency means the concentration at half of the fitted maximal effect; tags describe the fitted curve by direction and shape or compound fluorescence and quenching.

Row | SMILES | activity change, negative = decrease [%] | Potency
1 | Nc1nc(SCc2ccccc2Cl)n[nH]1 | -6.77 | –
2 | COc1ccc(NC(=O)c2ccco2)cc1NC(=O)COc1ccc(C)c(C)c1 | -16.3 | –
3 | O=C(CC(c1cccs1)N1Cc2ccccc2C1=O)Nc1ccc(F)cc1F (stereo unspecified) | -7.54 | –
4 | CCc1c(C)nc2c(-c3ccccc3)c(C)nn2c1Nc1ccc(NC(C)=O)cc1 | – | 17.8 µM [quencher] (active)
5 | COc1ccccc1CC(=O)Nc1ccc([N+](=O)[O-])cc1OC | -24.8 | –
6 | O=C(Cc1ccccc1)NCc1ccc(F)cc1 | -0.209 | –
7 | CCCOc1ccc(-c2cccc(NS(=O)(=O)c3ccccc3)c2)nn1 | -27.7 | –
8 | NNc1nc2c(Cl)cccc2s1 | – | 15.8 µM [quencher] (active)
9 | O=C(Cn1cc(SCc2ccccc2)c2ccccc21)N1CCCCC1 | -27.8 | –
10 | CCCn1c2ccccc2c2cnn(CC(=O)NCC3CCN(Cc4ccc(C)cc4)CC3)c(=O)c21 | 3.89 | –
11 | Cc1cccc(C2CC(=O)Oc3c2c(=O)n(C)c2ccccc32)c1 (stereo unspecified) | -11.1 | –
12 | COc1cccc(C(=O)Nc2nc3ccc(S(C)(=O)=O)cc3s2)c1 | -24.7 | –
13 | COc1ccc(Nc2ncc(C(=O)Nc3cc(C)ccc3OC)c3ccccc23)cc1 | – | 3.55 µM [quencher] (active)
14 | Cc1ccc(Nc2nc(-c3ccc(O)cc3O)cs2)nc1 | – | 8.91 µM [quencher] (active)
15 | Cc1cc(C)c2oc(-c3cccc(NC(=O)c4cccc(F)c4)c3C)nc2c1 | -18.7 | –
16 | Oc1ccc(N2CCN(C(=S)NCc3ccccc3)CC2)cc1 | -22.2 | –
17 | COc1ccc(NC(=O)c2c(SC)nsc2SC)cc1 | -3.33 | –
18 | O=C(N/N=C/c1c(Cl)[nH]c2ccccc12)c1sc2ccccc2c1Cl | – | 10 µM [quencher] (active)
19 | CNC(=O)c1ccc2nc(NC(C)=O)sc2c1 | -4.01 | –
20 | Nc1cccc(CCc2nc3ccccc3[nH]2)c1 | -26.2 | –
21 | CCOC(=O)c1cccc(NC(=O)Cn2cnc3nc4c(cc3c2=O)CCCC4)c1 | -12.6 | –
22 | CCCCCn1c(=O)[nH]c2cc(C(=O)Nc3cc(C)cc(C)c3)ccc2c1=O | -1.5 | –
23 | CCNC(=O)N1c2ccccc2Sc2ccccc21 | 0.177 | –
24 | Cc1ccc(C(=O)NCCSc2c(C)[nH]c3ccccc23)cc1C | – | 12.6 µM [quencher] (active)
25 | CCc1ccc(S(=O)(=O)Nc2cc3c(C(=O)OCc4ccccc4)c(C)oc3c3ccccc23)cc1 | -17.9 | –
26 | O=c1c(-c2ccccc2)coc2cc(O)ccc12 | -0.968 | –

Row | SMILES | activity change, negative = decrease [%] | Potency
27 | CCOc1ccc(-n2c(SCC(=O)NCc3ccccc3)nc3n[nH]c(C)c3c2=N)cc1 | -26.8 | –
28 | COc1ccc(NC(=O)Nc2cccc(-c3noc(C)n3)c2)cc1 | -19 | –
29 | CCCCNc1nc2c(c(=O)n(C)c(=O)n2C)n1Cc1cccc(OC)c1 | -15.7 | –
30 | COc1ccc(CCNC(=O)c2ccc3c(c2)nc(C)n3-c2ccc(Br)cc2)cc1OC | -4.98 | –
31 | O=C(Nc1cccc(C(F)(F)F)c1)c1cnccn1 | -1.32 | –
32 | COc1cc(OC)c2c(-c3cccc(-c4cccc(N)c4)c3)cc(=O)oc2c1 | – | 11.2 µM [quencher] (active)
33 | COc1ccccc1CSc1nc2ccccc2[nH]1 | -13.5 | –
34 | Oc1ccc(N=Cc2sc3ccccc3c2Cl)cc1 | – | 10 µM [quencher] (active)
35 | CCOC(=O)c1c(NC(=O)CSc2cn(CC)c3ccccc23)sc2c1CCC2 | -27.5 | –
36 | Cc1cc2c(cc3c(SCc4cccc(Cl)c4)nnc(C)n32)o1 | -16.2 | –
37 | Fc1ccc(CN2CCc3nc(Nc4ccccc4)ncc3C2)cc1F | -25.3 | –
38 | Cc1ccc(NC(=O)Nc2sc3nc4n(c(=O)c3c2C)CCC(C)CC4)c(Cl)c1 (stereo unspecified) | – | 7.08 µM [quencher] (active)
39 | O=c1[nH]c(N2CCN(Cc3ccc4c(c3)OCO4)CC2)nc2c1CCCC2 | 5.42 | –
40 | Cc1nc2c(-c3ccccc3)c(C)nn2c(C)c1CCC(=O)NCCc1ccccc1 | -14.9 | –
41 | CCCn1c2ccccc2c2cnn(CC(=O)N(C)c3ccccc3CC)c(=O)c21 | -16.4 | –
42 | COc1ccc(NC(=O)CSc2nc3ccccc3[nH]2)cc1 | -24.6 | –
43 | COc1cccc(/C=N/NC(=O)c2[nH]nc3c2CCc2ccccc2-3)c1O | -12.7 | –
44 | CSc1nc(=O)c2c(n1C)NC(=O)CC2c1ccccc1OC(C)C (stereo unspecified) | 6.57 | –
45 | CCOC(=O)c1c(C)oc2nc(C)nc(N3CCN(c4ccc(OC)cc4)CC3)c12 | -24.7 | –
46 | CCOC(=O)c1ccc2c(c1)N(Cc1cccc(OC)c1)C(=O)c1ccccc1S2(=O)=O | -24.9 | –
47 | COc1ccc(S(=O)(=O)c2c(Nc3ccc(C)cc3)sc(C(=O)c3ccc(C)cc3)c2N)cc1 | -14.6 | –
48 | COc1ccc(C)cc1-n1c(-c2ccc(C)cc2)cc2c1CC(C)(C)CC2=O | -12.5 | –
49 | CN1CCN(c2ccc(S(=O)(=O)Nc3ccccc3)cc2[N+](=O)[O-])CC1 | -7.58 | –
50 | CCc1nnc(NC(=O)C2CCCN2S(=O)(=O)c2ccccc2)s1 (stereo unspecified) | 1.04 | –
51 | CCN1/C(=C/C(=S)Nc2ccccc2)Sc2ccccc21 | – | 10 µM [quencher] (active)
52 | COc1ccccc1CNC(=O)c1ccc(NC(=O)N2CC(C)Sc3ccccc32)cc1 (stereo unspecified) | -23.7 | –

Row | SMILES | activity change, negative = decrease [%] | Potency
53 | Cc1nn(C)cc1/C=N/NC(=O)c1sc2ccccc2c1Cl | -17.1 | –
54 | COc1ccc(/C=N/N=C/c2c[nH]c(=O)c(C#N)c2Nc2ccccc2)cc1 | -20.6 | –
55 | CCOC(=O)C1=C(C)NC(SC)=NC1c1ccccc1 (stereo unspecified) | 5.93 | –
56 | COCCNC(=O)c1ccccc1NS(=O)(=O)c1ccc(C)c([N+](=O)[O-])c1 | 8.38 | –
57 | COc1ccc(-c2nnc(SCC(=O)Nc3ccc(C(C)C)cc3)nc2-c2ccc(OC)c(OC)c2)cc1OC | -20.8 | –
58 | COc1ccc(NS(=O)(=O)c2cc(NC(=O)CC(=O)c3ccc([N+](=O)[O-])cc3)ccc2C)cc1 | – | 7.94 µM [quencher] (active)
59 | O=C(N/N=C/c1sc(N2CCCCC2)nc1-c1cccs1)c1cccnc1 | – | 15.8 µM [quencher] (active)
60 | CC1(C)CC(=O)c2ccc(O)cc2O1 | 3.8 | –
61 | Cc1ccc2nc(-c3ccc(O)cc3)c(Nc3ccc4c(c3)OCO4)n2c1 | – | 17.8 µM [quencher] (active)
62 | CCN1CCN(c2ncnc3c2cnn3-c2ccc(C)c(C)c2)CC1 | -19.4 | –
63 | CCOC(=O)N1CCN(CCC(=O)Nc2cc(OC)ccc2OC)CC1 | 9.73 | –
64 | O=C(N/N=C/c1c[nH]c2ccccc12)c1cc2ccccc2o1 | -67.2 | –
65 | CCC(=O)N1CCc2cc(Br)cc(S(=O)(=O)CCC(=O)NCCc3ccc(OC)c(OC)c3)c21 | -12.6 | –
66 | NC(=O)c1ccc(NC(=O)COC(=O)c2c3c(nc4ccccc24)/C(=C\c2ccc4c(c2)OCO4)CCC3)cc1 | – | 8.91 µM [quencher] (active)
67 | COc1ccc(/C=N/NC(=O)Nc2ccc3nsnc3c2)c(OC)c1 | -23.2 | –
68 | COc1ccc(-c2nc3scc(CCNS(=O)(=O)c4cc(F)ccc4OC)n3n2)cc1OC | -16.3 | –
69 | CCOC(=O)c1ccc(CSc2nnc3cc(C)c4ccccc4n23)cc1 | -23.9 | –
70 | COc1ccc(C)cc1NC(=O)NCc1ccccn1 | 2.13 | –
71 | COc1ccc(-n2nnc(-c3nsc(NC(=O)c4ccc(C)c(C)c4)n3)c2C)cc1Cl | -6.33 | –
72 | COc1ccc(NC(=O)c2cnc(Nc3ccc(C)c(Cl)c3)c3ccccc23)cc1OC | -13 | –
73 | Nc1ccc(N=Nc2ccccc2Cl)c(N)n1 | – | 15.8 µM [quencher] (active)
74 | CCOC(=O)c1c(C)[nH]c(CCC(=O)NCCCN2CCN(c3cc(C)ccc3C)CC2)c1C | -23.4 | –
75 | COc1ccc(NC(=O)CCN2C(=O)/C(=C/c3ccc4c(c3)OCO4)SC2=S)cc1 | -11.1 | –
76 | Cc1ccc(CSc2nc3cccnc3n2Cc2ccc(C(=O)NC3CC3)cc2)cc1 | 2.64 | –
77 | O=C(CCCN1C(=O)/C(=C\c2ccco2)SC1=S)Nc1cccc2ccccc12 | -27.4 | –
78 | COC(=O)c1[nH]c2ccccc2c1NS(=O)(=O)c1ccc(OC)cc1OC | -14.2 | –

Row | SMILES | activity change, negative = decrease [%] | Potency
79 | Cc1nc2ccn(Cc3cccnc3)c(=O)c2cc1C(=O)N1CCN(c2ccccc2F)CC1 | -0.563 | –
80 | CC(=O)OC1=C(C(C)=O)N(Cc2ccccc2)S(=O)(=O)c2ccccc21 | -6.98 | –
81 | CCc1cnc2c(c1SCC(=O)c1ccccc1)c(=O)n(C)c(=O)n2C | -7.49 | –
82 | CCc1ccc(NC(=O)c2cnc3c(-c4ccccc4)c(C)nn3c2C)cc1 | -13.4 | –
83 | O=C(Cn1cc(/C=N/NC(=O)c2cccc(C(F)(F)F)c2)c2ccccc21)Nc1ccc(F)cc1 | – | 8.91 µM [quencher] (active)
84 | Cc1ccc(C)c2sc(NC(=O)c3ccc(S(=O)(=O)N4CCCC4)cc3)nc12 | -21.1 | –
85 | Cc1cc(C)cc(NC(=S)NCCc2c[nH]c3ccccc23)c1 | – | 15.8 µM [quencher] (active)
86 | Fc1cc(F)c2nc(Nc3nc4c(F)cccc4s3)sc2c1 | 2.02 | –
87 | Cc1ccc(CSc2nc3ccsc3c(=O)n2CCC(C)C)cc1 | -17 | –
88 | Cc1cc(N/N=C/c2ccccc2F)c2ccccc2n1 | -9.11 | –
89 | COc1cccc(-c2nc(Nc3ccncc3)c3ccccc3n2)c1 | – | 10 µM [quencher] (active)
90 | CC(=O)NCCc1nc2cc(NC(=O)c3ccccc3)ccc2n1C | -1.64 | –
91 | COc1cc(OC)c(OC)cc1/C=C/c1nc2ccccc2c(=O)n1-c1ccc(Br)c(C)c1 | -24.9 | –
92 | COC(=O)c1ccc(NC(=O)CCc2c(C)nn(-c3ccc(N4CCCC4)nn3)c2C)cc1 | -12.2 | –
93 | COc1cc(OC)cc(C(=O)Nc2ccc3nc(Nc4cccc(C(F)(F)F)c4)cc(C)c3c2)c1 | – | 3.98 µM [quencher] (active)
94 | CC1CCN(CCC(=O)Nc2ccccc2)CC1 | -2.65 | –
95 | CC(=O)Nc1ccc(NC(=O)CSc2ncnc3c2cnn3Cc2ccccc2)cc1 | 4.33 | –
96 | Cc1ccc2[nH]cc(CCCN3C(=O)c4ccccc4C3=O)c2c1 | – | 25.1 µM [quencher] (active)
97 | CC1=Nc2cc(C(=O)NCc3ccc(C)cc3)ccc2Sc2ccc(Cl)cc21 | -15.9 | –
98 | CC(C)S(=O)(=O)c1csc(NC(=O)Nc2ccc(Cl)cc2)c1Cl | – | 25.1 µM [quencher] (active)
99 | COc1ccc(C2Sc3ccccc3NC3=C2C(=O)c2ccccc23)c(OC)c1OC (stereo unspecified) | – | 6.31 µM [quencher] (active)
100 | Cc1cc(C)cc(NC(=O)CSc2nc3nccnc3c(=O)n2CCc2c[nH]c3ccccc23)c1 | 1.4 | –
101 | CCn1c(-c2cc(OC)ccc2OC)csc1=Nc1c(C)n(C)n(-c2ccccc2)c1=O | 1.14 | –
